Common to all, as to conditions: treatment time: 24 h
In experiment [1] the test system is A549-ACTB-RAB5A. Nature of the experiment: lowest phenotypically active concentration; higher = less potent. In outline: (§1)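 Four wells per concentration (0.3, 1, 3 or 9 µM) were treated for 24 h in each of fifteen gene-edited reporter lines from A549, HepG2 and WPMY1 cells, then imaged live. After normalising live-cell features to solvent control wells, deviation was defined as ≥3 of 4 wells lying past the 95th percentile of control Euclidean distances. Reproducibility was defined as a median replicate Pearson correlation above the 95th percentile of non-replicates. Both had to hold for phenotypic activity.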

In experiment [2] the test system is A549-GM130-SQSTM1. The description is as above. The method, boiled down:
as §1

In experiment [3] the test system is A549-TUBA1B-RELA. Described as above. The method, boiled down:
as §1

The subject of experiment [4] is HepG2-ACTB-RAB5A. The experiment is described as above. The method, boiled down: as §1
The test system of experiment [5] is WPMY1-GM130-SQSTM1. Described as above. The method, boiled down: as §1
In experiment [6] the test system is A549-ACTB-RAB5A. As to the kind of experiment: phenotypically active (imaging signature differs from DMSO and reproducible) at any of 0.3-9 uM (binary (1 = active, 0 = inactive)); higher = active. The method, boiled down:
as §1

The test system of another experiment is A549-CANX-COX4. The experiment is described as above. The method, boiled down: as §1
The test system of experiment [7] is A549-GM130-SQSTM1. The experiment is described as above. In outline: as §1
The next experiment has as its system A549-TP53BP1-CLTA. Described as above. In outline:
as §1

The test system of experiment [8] is A549-TUBA1B-RELA. The experiment is described as above. The method, boiled down:
as §1

The test system of experiment [9] is HepG2-ACTB-RAB5A. The description is as above. The method, boiled down:
as §1

Another experiment deals with HepG2-CANX-COX4. The description is as above. The method, boiled down: as §1
A further experiment concerns HepG2-GM130-SQSTM1. The description is as above. The method, boiled down: as §1
Another experiment concerns HepG2-TP53BP1-CLTA. The description is as above. In outline:
as §1

For another experiment, the system named is HepG2-TUBA1B-RELA. The experiment is described as above. The method, boiled down:
as §1

The subject of another experiment is WPMY1-ACTB-RAB5A. The description is as above. The method, boiled down:
as §1

Another experiment concerns WPMY1-CANX-COX4. Described as above. The method, boiled down: as §1
Experiment [10] relates to WPMY1-GM130-SQSTM1. The description is as above. The method, boiled down:
as §1

Another experiment relates to WPMY1-TP53BP1-CLTA. Described as above. In outline:
as §1

For another experiment, the system named is WPMY1-TUBA1B-RELA. The experiment is described as above. The method, boiled down: as §1

SMILES strings stand for the structures. Where a name gives a salt, the structure may show the parent alone.

Regarding `CNCCCC12CCC(c3ccccc31)c1ccccc12` [maprotiline], the “lowest phenotypically active concentration” value with A549-ACTB-RAB5A [1] turned out to be 3 µM; in the experiment with A549-GM130-SQSTM1 [2] it was 3 µM; in the experiment on A549-TUBA1B-RELA [3], 3 µM; in the experiment with HepG2-ACTB-RAB5A [4], 9 µM; with WPMY1-GM130-SQSTM1 [5], 9 µM. Besides, the phenotypically active is 1 (active) in the experiment with A549-ACTB-RAB5A [6]; 0 (inactive) in the experiment with A549-CANX-COX4; 1 (active) in the experiment on A549-GM130-SQSTM1 [7]; 0 (inactive) with A549-TP53BP1-CLTA; 1 (active) with A549-TUBA1B-RELA [8]; 1 (active) in the experiment with HepG2-ACTB-RAB5A [9]. Also, the phenotypically active is 0 (inactive) with HepG2-CANX-COX4; 1 (active) with HepG2-GM130-SQSTM1; 1 (active) in the experiment with HepG2-TP53BP1-CLTA; 1 (active) in the experiment on HepG2-TUBA1B-RELA; 1 (active) in the experiment with WPMY1-ACTB-RAB5A; 1 (active) with WPMY1-CANX-COX4. Further, the phenotypically active in the experiment with WPMY1-GM130-SQSTM1 [10], in the experiment with WPMY1-TP53BP1-CLTA and with WPMY1-TUBA1B-RELA was 1 (active) each time.
With `O[C@H](CNC[C@H](O)[C@@H]1CCc2cc(F)ccc2O1)[C@@H]1CCc2cc(F)ccc2O1` [nebivolol], the “lowest phenotypically active concentration” value in the experiment on A549-ACTB-RAB5A [1] came out at 3 µM; in the experiment on A549-GM130-SQSTM1 [2], 3 µM; with A549-TUBA1B-RELA [3], 3 µM; with HepG2-ACTB-RAB5A [4], 3 µM; in the experiment with WPMY1-GM130-SQSTM1 [5], 9 µM. Besides, the phenotypically active in the experiment with A549-ACTB-RAB5A [6] was 1 (active); with A549-CANX-COX4 it was 0 (inactive); with A549-GM130-SQSTM1 [7] it was 1 (active); in the experiment on A549-TP53BP1-CLTA it was 0 (inactive); with A549-TUBA1B-RELA [8], 1 (active); with HepG2-ACTB-RAB5A [9], 1 (active). The phenotypically active in the experiment with HepG2-CANX-COX4 is 0 (inactive); in the experiment on HepG2-GM130-SQSTM1, 0 (inactive); in the experiment with HepG2-TP53BP1-CLTA, 1 (active); in the experiment on HepG2-TUBA1B-RELA it was 1 (active); with WPMY1-ACTB-RAB5A, 1 (active); with WPMY1-CANX-COX4, 1 (active). In addition, the phenotypically active in the experiment on WPMY1-GM130-SQSTM1 [10], with WPMY1-TP53BP1-CLTA and with WPMY1-TUBA1B-RELA was 1 (active) each time.
On to `CN1CCN(c2ccc(-c3cccc(CN4CCOCC4)c3)cc2NC(=O)c2c[nH]c(=O)cc2C(F)(F)F)CC1`, for which the “lowest phenotypically active concentration” value with A549-ACTB-RAB5A [1], in the experiment on A549-GM130-SQSTM1 [2], in the experiment on A549-TUBA1B-RELA [3] and in the experiment on WPMY1-GM130-SQSTM1 [5] was 9 µM in each case. In addition, the phenotypically active in the experiment on A549-ACTB-RAB5A [6] is 1 (active); with A549-CANX-COX4, 0 (inactive); with A549-GM130-SQSTM1 [7], 1 (active); in the experiment with A549-TP53BP1-CLTA, 0 (inactive); in the experiment with A549-TUBA1B-RELA [8], 1 (active); in the experiment with HepG2-ACTB-RAB5A [9], 0 (inactive). The phenotypically active was 0 (inactive) in the experiment on HepG2-CANX-COX4; 1 (active) in the experiment with HepG2-GM130-SQSTM1; 1 (active) in the experiment on HepG2-TP53BP1-CLTA; 1 (active) with HepG2-TUBA1B-RELA; 0 (inactive) in the experiment with WPMY1-ACTB-RAB5A; 1 (active) in the experiment on WPMY1-CANX-COX4. In addition, the phenotypically active in the experiment with WPMY1-GM130-SQSTM1 [10], in the experiment on WPMY1-TP53BP1-CLTA and in the experiment on WPMY1-TUBA1B-RELA was 1 (active) in each case.
For `O=C([C@@H](Cc1cccc(C(F)(F)F)c1)NS(=O)(=O)c1cc(F)c2c(c1)CCNC2)N1CCCC1` [(R)-PFI 2 hydrochloride], the “lowest phenotypically active concentration” value in the experiment on A549-ACTB-RAB5A [1], with A549-GM130-SQSTM1 [2] and with A549-TUBA1B-RELA [3] was 9 µM in each case. The phenotypically active was 1 (active) in the experiment with A549-ACTB-RAB5A [6]; 0 (inactive) in the experiment on A549-CANX-COX4; 1 (active) in the experiment on A549-GM130-SQSTM1 [7]; 0 (inactive) with A549-TP53BP1-CLTA; 1 (active) in the experiment on A549-TUBA1B-RELA [8]; 0 (inactive) in the experiment on HepG2-ACTB-RAB5A [9]. Also, the phenotypically active with HepG2-CANX-COX4, in the experiment with HepG2-GM130-SQSTM1, with HepG2-TP53BP1-CLTA, in the experiment on HepG2-TUBA1B-RELA, in the experiment with WPMY1-ACTB-RAB5A and in the experiment on WPMY1-CANX-COX4 was 0 (inactive) each time. The phenotypically active in the experiment on WPMY1-GM130-SQSTM1 [10], in the experiment on WPMY1-TP53BP1-CLTA and in the experiment with WPMY1-TUBA1B-RELA was 0 (inactive) in each case.
Take `NC(=O)C(c1ccccc1)(c1ccccc1)[C@@H]1CCN(CCc2ccc3c(c2)CCO3)C1` [darifenacin]: the “lowest phenotypically active concentration” value in the experiment on A549-ACTB-RAB5A [1], with A549-GM130-SQSTM1 [2], with A549-TUBA1B-RELA [3], with HepG2-ACTB-RAB5A [4] and in the experiment on WPMY1-GM130-SQSTM1 [5] was 9 µM each time. Moreover, the phenotypically active is 1 (active) in the experiment on A549-ACTB-RAB5A [6]; 0 (inactive) in the experiment with A549-CANX-COX4; 1 (active) with A549-GM130-SQSTM1 [7]; 0 (inactive) in the experiment on A549-TP53BP1-CLTA; 1 (active) with A549-TUBA1B-RELA [8]; 1 (active) in the experiment with HepG2-ACTB-RAB5A [9]. Moreover, the phenotypically active is 1 (active) in the experiment with HepG2-CANX-COX4; 1 (active) in the experiment with HepG2-GM130-SQSTM1; 1 (active) in the experiment on HepG2-TP53BP1-CLTA; 0 (inactive) with HepG2-TUBA1B-RELA; 0 (inactive) in the experiment with WPMY1-ACTB-RAB5A; 0 (inactive) in the experiment with WPMY1-CANX-COX4. Further, the phenotypically active in the experiment with WPMY1-GM130-SQSTM1 [10] is 1 (active); in the experiment with WPMY1-TP53BP1-CLTA, 1 (active); in the experiment with WPMY1-TUBA1B-RELA, 0 (inactive).

Values taken from the supplement of paper PMC7411054.
